Assay results as given in PubChem BioAssay (EPA / NIEHS).
Several values for one entry are separate records, joined by “and”; a condition that tells them apart may be missing. Equal entries are not always repeated. Inconclusive results are not listed. Activity calls are given as the source filed them. How the source made its calls, unless noted: active means hit-call score of the fitted dose curve at least 0.9, where 1 is the maximum; inconclusive means response in the unintended direction; inactive means score below 0.9.

Key:
[1] = target: human AMP-activated Protein Kinase, alpha 1 (AMPKa1), PRKAA1 (gene 5562) (UniProt Q13131); experiment: NVS_ENZ_hAMPKa1: NovaScreen (NVS) Enzymatic Assay for human AMP-activated Protein Kinase, alpha 1 (AMPKa1) (AID 2283130)
How it was run: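 Compounds were screened in duplicate at 25 uM, and those reaching ~30% inhibition were titrated up to 50 uM. The enzyme was recombinant human AMPKα1, and kinase turnover was read by fluorescence/mobility shift 1 h post-dosing as loss of signal versus DMSO.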

[2] = target: human Aurora Kinase A - serine/threonine-protein Kinase 6 (AurA), AURKA (gene 6790) (UniProt O14965); experiment: NVS_ENZ_hAurA: NovaScreen (NVS) Enzymatic Assay for human Aurora Kinase A - serine/threonine-protein Kinase 6 (AurA) (AID 2283142)
How it was run: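 Recombinant human AurA activity read by fluorescence after mobility-shift separation of product from substrate; 1 hour incubation. Chemicals first run in duplicate at 25 uM, then concentration series to 50 uM if over threshold; fitted relative to DMSO.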

[3] = target: human Fibroblast Growth Factor Receptor 1 (FGFR1), FGFR1 (gene 2260) (UniProt P11362); experiment: NVS_ENZ_hFGFR1: NovaScreen (NVS) Enzymatic Assay for human Fibroblast Growth Factor Receptor 1 (FGFR1) (AID 2283159)
How it was run: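 Cell-free recombinant kinase with fluorescent substrate, product separated by electrophoretic mobility shift; read 1 hour after dosing, loss of signal relative to DMSO. Initial screen in duplicate at 25 uM, actives followed in concentration series.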

[4] = target: human Mitogen-Activated Protein Kinase 1 (MAPK 1), MAPK1 (gene 5594) (UniProt P28482); experiment: NVS_ENZ_hMAPK1: NovaScreen (NVS) Enzymatic Assay for human Mitogen-Activated Protein Kinase 1 (MAPK 1) (AID 2283175)
How it was run: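 Cell-free recombinant human MAPK1 enzymatic assay, fluorescence/electrophoretic mobility shift read at 1 h; loss of signal vs DMSO. Primary screen in duplicate at 25 uM; actives (e.g. ≥30% inhibition) run as concentration-response up to 50 uM.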

[5] = target: human MET Proto-Oncogene, Receptor Tyrosine Kinase (MET), MET (gene 4233) (UniProt P08581); experiment: NVS_ENZ_hMet: NovaScreen (NVS) Enzymatic Assay for human MET Proto-Oncogene, Receptor Tyrosine Kinase (MET) (AID 2283180)
How it was run: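 Hits from a 25 uM duplicate screen were retested in concentration series up to 50 uM. Enzyme activity was measured by fluorescence after electrophoretic separation of product from substrate, 1 h after compound addition, relative to DMSO.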

[6] = target: human Phosphatase and Tensin Homolog (PTEN), PTEN (gene 5728) (UniProt P60484); experiment: NVS_ENZ_hPTEN: NovaScreen (NVS) Enzymatic Assay for human Phosphatase and Tensin Homolog (PTEN) (AID 2283203)
How it was run: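 Loss of fluorescent product signal after mobility-shift separation reports PTEN activity, recombinant human enzyme, 1 h after compound addition. Single 25 uM duplicate screen, then concentration-response on actives; DMSO baseline.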

[7] = target: human Protein Tyrosine Phosphatase Non-receptor Type 2 (PTPN2), PTPN2 (gene 5771) (UniProt P17706); experiment: NVS_ENZ_hPTPN2: NovaScreen (NVS) Enzymatic Assay for human Protein Tyrosine Phosphatase Non-receptor Type 2 (PTPN2) (AID 2283207)
How it was run: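 Activity measured as fluorescence after mobility-shift separation of substrate and product, 1 h after compound. Duplicate single-point 25 uM primary testing, concentration series for actives; inhibition scored as signal loss relative to DMSO baseline.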

[8] = target: human Tyrosine Protein Kinase Receptor Tie-2 (Tie2), TEK (gene 7010) (UniProt Q02763); experiment: NVS_ENZ_hTie2: NovaScreen (NVS) Enzymatic Assay for human Tyrosine Protein Kinase Receptor Tie-2 (Tie2) (AID 2283225)
How it was run: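 Substrate and product were separated by mobility shift and detected by fluorescence after a 1-hour reaction with recombinant Tie2. Chemicals passing a 25 uM single-point screen were titrated to a maximum of 50 uM. Results were normalized to DMSO baseline.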

[9] = target: rat Monoamine Oxidase, MAO-B, Peripheral (MAOBP), Maob (gene 25750) (UniProt P19643); experiment: NVS_ENZ_rMAOBP: NovaScreen (NVS) Enzymatic Assay for rat Monoamine Oxidase, MAO-B, Peripheral (MAOBP) (AID 2283242)
[10] = target: human Acetylcholinesterase (AChE), ACHE (gene 43) (UniProt P22303); experiment: NVS_ENZ_hAChE: NovaScreen (NVS) Enzymatic Assay for human Acetylcholinesterase (AChE) (AID 2283129)
How it was run: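 Actives from a duplicate single-point screen (25 uM) were followed up in concentration series. Enzyme activity read by absorbance (colorimetric) 0.33 hour after dosing, cell-free, normalized to DMSO, with loss of signal scored.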

[11] = target: rat CYP2C12, Cyp2c12 (gene 25011) (UniProt P11510); experiment: NVS_ADME_rCYP2C12: NovaScreen (NVS) CYP450-related Enzyme Activity (ADME) Assay for rat CYP2C12 (AID 2283119)
How it was run: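 Fluorescent-substrate turnover by recombinant rat CYP2C12, measured at 0.5 h, normalized to acetonitrile vehicle. Chemicals screened first at a single 10 uM concentration in duplicate, with concentration series for actives.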

[12] = target: rat CYP2D1, Cyp2d1 (gene 266684) (UniProt P10633); experiment: NVS_ADME_rCYP2D1: NovaScreen (NVS) CYP450-related Enzyme Activity (ADME) Assay for rat CYP2D1 (AID 2283122)
How it was run: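 Rat CYP2D1 enzyme activity measured by fluorescence intensity in a cell-free format, 0.75 h post-dosing, acetonitrile as negative control. Screening at 10 uM in duplicate, with actives followed in concentration series up to 20 uM.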

[13] = target: human Ephrin type-A Receptor 2 (EphA2), EPHA2 (gene 1969) (UniProt P29317); experiment: NVS_ENZ_hEphA2: NovaScreen (NVS) Enzymatic Assay for human Ephrin type-A Receptor 2 (EphA2) (AID 2283155)
How it was run: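 Enzyme activity of recombinant EphA2 read by fluorescence after mobility-shift separation, 1 h after dosing. Chemicals first tested at 25 uM (duplicate); those passing threshold run as concentration series, top 50 uM, single replicate, relative to DMSO.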

[14] = target: human Ephrin type-B Receptor 2 (EphB2), EPHB2 (gene 2048) (UniProt P29323); experiment: NVS_ENZ_hEphB2: NovaScreen (NVS) Enzymatic Assay for human Ephrin type-B Receptor 2 (EphB2) (AID 2283156)
How it was run: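 Compounds were first tested in duplicate at 25 uM, with hits rerun singly in concentration series up to 50 uM. Enzyme activity on fluorescent substrate was read at 1 h by mobility-shift separation, scored as signal loss relative to DMSO.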

[15] = system: rat Monoamine Oxidase, MAO-A, Peripheral (MAOAP), gene 29253; experiment: NVS_ENZ_rMAOAP: NovaScreen (NVS) Enzymatic Assay for rat Monoamine Oxidase, MAO-A, Peripheral (MAOAP) (AID 2283237)
How it was run: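 Scintillation counting tracked MAO-A activity in a cell-free rat liver mitochondrial membrane prep, read 1.17 hours after compound addition. Single-point duplicate testing at 25 uM preceded concentration-response follow-up; activity was fitted relative to DMSO.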

[16] = target: rat Oxytocin Receptor (OXT), Oxtr (gene 25342) (UniProt P70536); experiment: NVS_GPCR_rOXT: NovaScreen (NVS) G Protein-Coupled Receptor Assay for rat Oxytocin Receptor (OXT) (AID 2283330)
How it was run: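 Binding to rat uterine membrane receptor was followed by scintillation counting of filter-trapped radioligand after 1 h. A 25 uM duplicate single-point screen preceded concentration series with a top of 50 uM. Signal loss was analysed relative to DMSO.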

[17] = target: Norway rat Vesicular Monoamine Transporter (VMAT2), neurotransmitter transporter, Slc18a2 (gene 25549) (UniProt Q01827); experiment: NVS_TR_rVMAT2: NovaScreen (NVS) Transporter Assay for Norway rat Vesicular Monoamine Transporter (VMAT2), neurotransmitter transporter (AID 2283376);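 further: actives lower the bound radioligand signal below the DMSO level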
How it was run: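 Binding endpoint from rat forebrain tissue, cell-free; 1 h incubation; filtered radioligand counted; 25 uM duplicate primary then dose series; DMSO negative control.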

[18] = CCTE_Harrill_HTTr_Apoptosis_PRF_DMEM_12hr: (Pilot) CCTE's 12-hour Apoptosis Assessment for the High-Throughput Transcriptomics (HTTr) Platform, in MCF-7 cells cultured in phenol red-free DMEM + 10% charcoal-stripped fetal bovine serum, Harrill Lab (AID 2283985; active means hit-call score of the fitted dose curve at least 0.9, where 1 is the maximum; inactive means score below 0.9)
How it was run: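 Caspase-3/7 activity by CellEvent Green high content imaging after 12 h compound exposure (eight concentrations) in MCF-7 grown in phenol red-free DMEM plus 10% charcoal-stripped serum; DMSO as baseline.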

[19] = target: human Matrix Metalloproteinase-1 (MMP1), MMP1 (gene 4312) (UniProt P03956); experiment: NVS_ENZ_hMMP1: NovaScreen (NVS) Enzymatic Assay for human Matrix Metalloproteinase-1 (MMP1) (AID 2283181)
How it was run: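 Cell-free fluorescent substrate assay of human MMP1, read after 1 h. A single 25 uM duplicate screen was followed by concentration series to a maximum of 50 uM for actives meeting threshold; inhibition analysed against DMSO baseline.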

[20] = system: rat Monoamine Oxidase, MAO-A, Central (MAOAC), gene 29253; experiment: NVS_ENZ_rMAOAC: NovaScreen (NVS) Enzymatic Assay for rat Monoamine Oxidase, MAO-A, Central (MAOAC) (AID 2283243);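 further: potency refers to inhibition seen as signal drop below DMSO baseline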
How it was run: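 Single-concentration duplicate testing at 25 uM, then concentration-response for actives, in a lysate-based radiodetection MAO-A activity assay from rat brain. Enzyme activity measured 1.5 hours post-dosing; DMSO served as negative control and baseline.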

[21] = TOX21_TRB_BLA_Agonist_Followup_viability: Viability Assessment in the Tox21 Thyroid Hormone Receptor beta Agonism Beta-lactamase (BLA) Follow-Up Assay (AID 2283956)
How it was run: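 Viability was read as CellTiter-Glo luminescence in the same wells as the TRb-bla agonist read-out. HEK293T GAL4-TRb LBD cells were treated for 18 h (37C, 5% CO2) at 11 concentrations in triplicate. Fits were bidirectional versus DMSO baseline.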

[22] = target: human Caspase 10 (CASP10), CASP10 (gene 843) (UniProt Q92851); experiment: NVS_ENZ_hCASP10: NovaScreen (NVS) Enzymatic Assay for human Caspase 10 (CASP10) (AID 2283133)
How it was run: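 Fluorescence-intensity enzyme read-out of E. coli-expressed CASP10 activity, 1 h after compound. Single-point duplicates at 25 uM preceded concentration-response testing (top 50 uM) of hits; inhibition expressed as signal loss versus DMSO.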

Caspase-1 (Homo sapiens) = Caspase-1 (Homo sapiens) (UniProt P29466); experiment: NVS_ENZ_hCASP1: NovaScreen (NVS) Enzymatic Assay for human Caspase 1 (CASP1) (AID 2283132)
How it was run: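 Compounds were first tested in duplicate at 25 uM, with follow-up concentration series up to 50 uM. The bacterially expressed enzyme was read by fluorescence at 1 h post-dosing. Signal loss versus DMSO baseline indicates reduced enzyme activity.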

[23] = target: rat Monoamine Oxidase, MAO-B, Central (MAOBC), Maob (gene 25750) (UniProt P19643); experiment: NVS_ENZ_rMAOBC: NovaScreen (NVS) Enzymatic Assay for rat Monoamine Oxidase, MAO-B, Central (MAOBC) (AID 2283238)
How it was run: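 Here MAO-B activity in rat brain preparations is quantified radiometrically, counts taken at 1.17 hours. Concentration-response runs reach 50 uM, with plate controls, and values are fitted as loss of signal from the DMSO baseline.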

human Fibroblast Growth Factor Receptor 1 (FGFR1), FGFR1 (gene 2260), sequence (P11362 whole entry, looked up): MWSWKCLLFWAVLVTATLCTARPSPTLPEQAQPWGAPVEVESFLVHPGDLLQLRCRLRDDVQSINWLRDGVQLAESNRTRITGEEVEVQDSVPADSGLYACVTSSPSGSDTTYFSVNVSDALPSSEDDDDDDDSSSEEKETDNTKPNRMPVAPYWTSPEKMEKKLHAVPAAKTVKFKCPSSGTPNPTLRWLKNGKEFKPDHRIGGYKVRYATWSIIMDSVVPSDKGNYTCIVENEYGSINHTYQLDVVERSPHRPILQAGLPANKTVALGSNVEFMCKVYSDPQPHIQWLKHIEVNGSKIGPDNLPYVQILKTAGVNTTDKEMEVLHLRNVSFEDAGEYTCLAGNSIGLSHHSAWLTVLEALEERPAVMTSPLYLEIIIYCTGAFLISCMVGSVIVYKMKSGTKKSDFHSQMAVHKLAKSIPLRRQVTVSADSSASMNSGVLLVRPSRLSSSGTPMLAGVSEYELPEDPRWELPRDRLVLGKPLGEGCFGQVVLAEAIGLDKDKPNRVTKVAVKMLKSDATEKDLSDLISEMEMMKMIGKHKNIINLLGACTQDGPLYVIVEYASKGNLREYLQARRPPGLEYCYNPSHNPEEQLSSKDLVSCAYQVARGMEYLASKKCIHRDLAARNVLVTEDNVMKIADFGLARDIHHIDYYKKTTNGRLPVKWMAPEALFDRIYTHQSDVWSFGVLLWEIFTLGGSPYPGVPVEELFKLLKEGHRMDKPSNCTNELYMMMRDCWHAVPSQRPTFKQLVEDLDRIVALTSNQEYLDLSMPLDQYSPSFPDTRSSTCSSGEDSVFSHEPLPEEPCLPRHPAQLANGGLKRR
rat Monoamine Oxidase, MAO-B, Peripheral (MAOBP), Maob (gene 25750), sequence (P19643 whole entry, looked up): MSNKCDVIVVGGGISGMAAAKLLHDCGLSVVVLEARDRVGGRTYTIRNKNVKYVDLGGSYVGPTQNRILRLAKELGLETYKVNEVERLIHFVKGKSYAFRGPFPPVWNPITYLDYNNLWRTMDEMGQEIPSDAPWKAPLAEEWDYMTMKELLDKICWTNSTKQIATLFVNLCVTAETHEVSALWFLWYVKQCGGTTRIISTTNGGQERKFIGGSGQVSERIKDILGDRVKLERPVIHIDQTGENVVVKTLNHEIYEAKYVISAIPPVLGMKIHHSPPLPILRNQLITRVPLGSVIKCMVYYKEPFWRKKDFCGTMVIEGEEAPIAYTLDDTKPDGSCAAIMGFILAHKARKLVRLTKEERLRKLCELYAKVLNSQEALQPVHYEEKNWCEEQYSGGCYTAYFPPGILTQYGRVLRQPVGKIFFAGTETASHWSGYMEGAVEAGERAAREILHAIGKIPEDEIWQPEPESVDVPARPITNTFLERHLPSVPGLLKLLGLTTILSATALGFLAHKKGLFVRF
human Mitogen-Activated Protein Kinase 1 (MAPK 1), MAPK1 (gene 5594), sequence (P28482 whole entry, looked up): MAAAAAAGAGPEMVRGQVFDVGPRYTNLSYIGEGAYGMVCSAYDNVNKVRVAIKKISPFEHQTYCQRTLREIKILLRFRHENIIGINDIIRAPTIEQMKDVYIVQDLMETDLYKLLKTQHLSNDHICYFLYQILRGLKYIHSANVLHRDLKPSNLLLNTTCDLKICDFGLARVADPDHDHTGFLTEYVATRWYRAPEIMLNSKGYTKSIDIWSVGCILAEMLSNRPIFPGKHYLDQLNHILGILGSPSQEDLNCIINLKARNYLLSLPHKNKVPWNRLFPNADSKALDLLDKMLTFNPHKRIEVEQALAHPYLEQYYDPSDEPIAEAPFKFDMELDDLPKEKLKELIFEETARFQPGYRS
Norway rat Vesicular Monoamine Transporter (VMAT2), neurotransmitter transporter, Slc18a2 (gene 25549), sequence (Q01827 whole entry, looked up): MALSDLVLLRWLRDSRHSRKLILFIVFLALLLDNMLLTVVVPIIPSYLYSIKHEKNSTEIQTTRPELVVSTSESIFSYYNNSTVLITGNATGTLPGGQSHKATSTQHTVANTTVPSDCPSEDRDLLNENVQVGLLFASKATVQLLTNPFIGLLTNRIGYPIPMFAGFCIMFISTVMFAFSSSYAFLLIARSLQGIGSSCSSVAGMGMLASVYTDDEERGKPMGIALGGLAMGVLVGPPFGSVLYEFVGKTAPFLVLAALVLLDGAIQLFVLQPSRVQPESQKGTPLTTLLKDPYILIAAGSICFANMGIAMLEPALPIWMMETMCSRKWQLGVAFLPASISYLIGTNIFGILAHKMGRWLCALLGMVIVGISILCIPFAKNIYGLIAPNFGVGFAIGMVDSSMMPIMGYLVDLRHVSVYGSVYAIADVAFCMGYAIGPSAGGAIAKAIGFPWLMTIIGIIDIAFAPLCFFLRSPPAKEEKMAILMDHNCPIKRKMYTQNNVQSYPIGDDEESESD
human Aurora Kinase A - serine/threonine-protein Kinase 6 (AurA), AURKA (gene 6790), sequence (O14965 whole entry, looked up): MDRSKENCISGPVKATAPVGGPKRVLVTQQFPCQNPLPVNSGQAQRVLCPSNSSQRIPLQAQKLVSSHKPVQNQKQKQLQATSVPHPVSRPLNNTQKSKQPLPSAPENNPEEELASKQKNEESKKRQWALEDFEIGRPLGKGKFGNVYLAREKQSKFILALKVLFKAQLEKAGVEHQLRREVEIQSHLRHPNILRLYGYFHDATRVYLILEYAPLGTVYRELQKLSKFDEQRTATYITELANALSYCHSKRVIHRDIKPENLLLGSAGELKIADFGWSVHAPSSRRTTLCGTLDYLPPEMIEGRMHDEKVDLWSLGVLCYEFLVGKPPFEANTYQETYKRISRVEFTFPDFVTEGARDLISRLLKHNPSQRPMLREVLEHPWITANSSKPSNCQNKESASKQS
rat CYP2C12, Cyp2c12 (gene 25011), sequence (P11510 whole entry, looked up): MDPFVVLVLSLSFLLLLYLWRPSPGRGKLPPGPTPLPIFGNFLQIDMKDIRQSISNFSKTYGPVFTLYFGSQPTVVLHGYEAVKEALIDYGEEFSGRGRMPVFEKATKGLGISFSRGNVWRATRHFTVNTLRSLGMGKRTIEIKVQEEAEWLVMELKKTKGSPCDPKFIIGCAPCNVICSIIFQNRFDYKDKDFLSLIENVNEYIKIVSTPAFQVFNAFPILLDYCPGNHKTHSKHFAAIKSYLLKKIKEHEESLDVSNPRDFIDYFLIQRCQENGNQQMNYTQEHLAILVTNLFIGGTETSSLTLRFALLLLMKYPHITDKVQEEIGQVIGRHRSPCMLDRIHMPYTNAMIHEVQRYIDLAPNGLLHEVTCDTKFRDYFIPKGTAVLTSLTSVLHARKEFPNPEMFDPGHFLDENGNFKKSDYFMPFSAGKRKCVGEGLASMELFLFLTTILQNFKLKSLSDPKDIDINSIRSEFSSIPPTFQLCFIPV
human AMP-activated Protein Kinase, alpha 1 (AMPKa1), PRKAA1 (gene 5562), sequence (Q13131 whole entry, looked up): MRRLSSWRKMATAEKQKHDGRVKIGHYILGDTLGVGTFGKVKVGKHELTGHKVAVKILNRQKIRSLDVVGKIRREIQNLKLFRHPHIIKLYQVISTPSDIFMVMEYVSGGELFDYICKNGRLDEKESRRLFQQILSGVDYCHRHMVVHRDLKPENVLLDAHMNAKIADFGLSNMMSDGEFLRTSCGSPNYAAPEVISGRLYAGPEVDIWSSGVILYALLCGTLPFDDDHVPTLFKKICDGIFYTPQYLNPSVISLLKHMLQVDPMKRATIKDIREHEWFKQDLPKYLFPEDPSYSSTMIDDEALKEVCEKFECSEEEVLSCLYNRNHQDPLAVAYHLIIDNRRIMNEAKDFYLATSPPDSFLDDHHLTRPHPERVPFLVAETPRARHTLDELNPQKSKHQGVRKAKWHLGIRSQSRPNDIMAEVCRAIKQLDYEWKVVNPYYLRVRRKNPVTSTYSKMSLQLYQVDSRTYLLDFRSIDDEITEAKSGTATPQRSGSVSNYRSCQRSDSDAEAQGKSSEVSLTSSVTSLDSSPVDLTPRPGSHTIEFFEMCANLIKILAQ
human Phosphatase and Tensin Homolog (PTEN), PTEN (gene 5728), sequence (P60484 whole entry, looked up): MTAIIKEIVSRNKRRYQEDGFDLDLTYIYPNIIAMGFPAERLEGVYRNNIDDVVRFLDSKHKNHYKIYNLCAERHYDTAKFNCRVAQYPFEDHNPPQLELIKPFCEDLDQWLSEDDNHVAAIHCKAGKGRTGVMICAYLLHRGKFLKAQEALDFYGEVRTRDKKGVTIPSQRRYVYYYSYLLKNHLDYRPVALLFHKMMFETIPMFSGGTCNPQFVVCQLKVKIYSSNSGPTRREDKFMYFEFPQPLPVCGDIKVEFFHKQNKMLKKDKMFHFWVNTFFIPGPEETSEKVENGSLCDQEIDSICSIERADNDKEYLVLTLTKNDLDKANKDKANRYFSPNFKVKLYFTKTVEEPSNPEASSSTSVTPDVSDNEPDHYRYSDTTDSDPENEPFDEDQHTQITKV
human Protein Tyrosine Phosphatase Non-receptor Type 2 (PTPN2), PTPN2 (gene 5771), sequence (P17706 whole entry, looked up): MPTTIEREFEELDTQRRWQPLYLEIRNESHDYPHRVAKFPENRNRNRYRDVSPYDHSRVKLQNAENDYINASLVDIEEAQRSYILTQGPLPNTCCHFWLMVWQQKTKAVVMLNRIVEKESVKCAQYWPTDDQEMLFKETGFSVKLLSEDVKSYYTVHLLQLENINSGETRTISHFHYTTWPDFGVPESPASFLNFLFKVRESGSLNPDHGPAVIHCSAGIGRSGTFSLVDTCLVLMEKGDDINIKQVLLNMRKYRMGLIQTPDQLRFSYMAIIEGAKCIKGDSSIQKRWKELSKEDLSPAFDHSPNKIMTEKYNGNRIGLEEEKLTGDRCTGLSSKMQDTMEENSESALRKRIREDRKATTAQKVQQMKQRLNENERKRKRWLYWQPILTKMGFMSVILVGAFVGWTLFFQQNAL
human Matrix Metalloproteinase-1 (MMP1), MMP1 (gene 4312), sequence (P03956 whole entry, looked up): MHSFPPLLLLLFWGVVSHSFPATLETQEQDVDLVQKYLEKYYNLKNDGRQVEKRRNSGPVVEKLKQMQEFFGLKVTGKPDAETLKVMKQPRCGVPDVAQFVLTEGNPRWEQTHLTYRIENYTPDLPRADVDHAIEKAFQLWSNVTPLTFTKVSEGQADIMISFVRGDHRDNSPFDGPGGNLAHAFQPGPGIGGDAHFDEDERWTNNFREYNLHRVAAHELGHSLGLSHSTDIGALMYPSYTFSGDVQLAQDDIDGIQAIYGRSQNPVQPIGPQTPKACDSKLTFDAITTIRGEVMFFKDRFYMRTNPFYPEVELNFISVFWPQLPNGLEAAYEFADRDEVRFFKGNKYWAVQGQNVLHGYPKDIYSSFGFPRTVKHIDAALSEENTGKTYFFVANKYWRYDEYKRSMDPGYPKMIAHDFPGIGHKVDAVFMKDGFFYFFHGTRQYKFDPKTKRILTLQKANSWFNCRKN

NCCO
outcome [1]: inactive
outcome [2]: inactive
outcome [3]: inactive
outcome [4]: inactive
outcome [5]: inactive
outcome [6]: inactive
outcome [7]: inactive
outcome [8]: inactive
outcome [9]: inactive

CCCCCOC(C)=O
outcome [10]: inactive

CC(C)(c1ccc(O)cc1)c1ccc(O)cc1
AC50 [11]: 7.75 µM (active) and 4.05 µM (active) and 10 µM (active)
AC50 [12]: 10 µM (active)
outcome [13]: inactive
outcome [14]: inactive
outcome [3]: inactive
outcome [4]: inactive
outcome [6]: inactive
outcome [15]: inactive
AC50 [16]: 7.41 µM (active)
AC50 [17]: 12.5 µM (active) [middle of 4 runs]
outcome [18]: inactive

CCOC(=O)O[C@H](C)OC(=O)c1ccc2c(c1)cc(C(=O)NC1CCN(C(C)C)CC1)n2Cc1cc(-c2ccc(Cl)s2)on1
AC50 [10]: 5.36 µM (active)
outcome [19]: inactive
AC50 [20]: 23.6 µM (active)
AC50 [17]: 5.06 µM (active)

O=c1[nH]cnc2c1ncn2[C@H]1CC[C@@H](CO)O1
outcome [1]: inactive
outcome [2]: inactive
outcome [3]: inactive
outcome [5]: inactive
outcome [6]: inactive
outcome [7]: inactive
outcome [21]: inactive

O=C(O)CCCCC(=O)O
AC50 [22]: 11.4 µM (active)

CCc1cc(SCc2sc(-c3ccc(C(F)(F)F)cc3)nc2CN2CCN(c3ccc(OC)cc3)CC2)ccc1OCC(=O)O
AC50 (Caspase-1 (Homo sapiens)): 46.1 µM (active)
AC50 [19]: 1.06 µM (active)
AC50 [15]: 25 µM (active)
AC50 [23]: 15 µM (active)
outcome [9]: inactive

CN(C)C(=O)NC1(c2ccccc2)CCN(CCC[C@]2(c3ccc(Cl)c(Cl)c3)CCCN(C(=O)c3ccccc3)C2)CC1
outcome [1]: inactive
outcome [2]: inactive
outcome [13]: inactive
outcome [14]: inactive
outcome [3]: inactive
outcome [4]: inactive
outcome [9]: inactive
